Experimental findings from PubChem BioAssay are described below.

Active and inactive are the calls of the source.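 Rule for the calls, unless noted: active = fluorescence slope higher than the sample average by over 3 SD (cut at about -0.22 in these data, passing the limit was not always enough); inactive = the rest.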

Test [1] in a line: inhibitors of TNFa-induced NFkB p65 translocation, primary screen, imaging, HUVEC, MLSMR starter and 10KST1 sets (AID 438;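 active = inhibition above 20% together with a positive visual image hit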;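 note: compound added about 3h40 before a 20 min TNFalpha stimulation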;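 for inhibition: signal is the nuclear over cytoplasmic p65 intensity ratio per well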). The note with it: HUVEC TNFa-induced p65 nuclear translocation; cell count: measured here: nuclei count (cytotoxicity indicator), at 2.08 µM; inhibition: at 2 µM, stronger effect = higher value, 0% TNFa-plus-vehicle, 100% no-TNFa wells.
Test [2] can be described thus: reduction of polyQ htt aggregates in cells – imaging, exon1htt(103Q)mCFP cells, high-content imaging, primary screen (AID 483;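 active = visual image review flags a hit and inhibition of aggregation exceeds 20%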;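 note: compound exposure lasted 3 days before fixation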;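 for nuclei count: percent of the per-plate median nuclei count of sample wells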). The note with it: exon1htt(103Q)mCFP cell line, aggregate imaging, at 2 µM; inhibition of aggregation: stronger effect = higher value; nuclei count: measured here: cell count, toxicity.
The nature of test [3]: endothelial E-selectin expression blockers – imaging, HUVEC, immunofluorescence, MLSMR starter and 10KST1 sets, primary screen (AID 487;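 active = visually confirmed hit in the image check and inhibition above 20%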;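 for inhibition: signal is fraction of cell area covered by stained E-selectin grains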;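 for nuclei count: 100% = median nuclei count of all wells on the same plate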). The conditions noted are these: HUVEC TNFalpha-induced E-selectin immunofluorescence imaging, at 2 µM; inhibition: stronger effect = higher value; nuclei count: measured here: cell number, toxicity.
Test [4] concerns the target Voltage-gated potassium channel subunit beta-2 (Rattus norvegicus) (UniProt P62483). The test is described as follows: inhibitors of rat Kvbeta2 reductase activity – biochemical, NADPH fluorescence, primary screen (AID 622).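 Note: slope of raw intensity against log time taken from 70 to 1610 s.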 The note with it: recombinant KvBeta, 4-cyanobenzaldehyde reduction, at 10 µM, stronger effect = higher value.
Test [5] shares this target. Put plainly: enhancers of rat Kvbeta2 NADPH turnover – biochemical, NADPH fluorescence, primary screen (AID 623;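 active = NADPH fluorescence slope more negative than the mean of all samples by about 3 SD, 99.7% confidence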;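 note: fluorescence intensity change per second fitted from 20 to 320 s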). The note with it: Recombinant KvBeta, NADPH fluorescence decrease slope, 10 min; at 10 µM; stronger effect = lower value.
Test [6] addresses Alpha-2C adrenergic receptor (Homo sapiens) (UniProt P18825). Put plainly: compounds altering alpha2C-coupled GIRK flux – cell-based, HEK293 alpha2C/GIRK1/2, thallium flux, primary screen (AID 624;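 active = fluorescence slope after compound addition differing from the mean of all screened samples at 99.7% confidence, in either direction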;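 note: slope of fluorescence ratio to pre-addition baseline per second over 15 to 24 s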). The note with it: thallium flux BTC fluorescence, at 10 µM, actives lie on both sides.
A short description of test [7]: blockers of RIG-like receptor reporter activation – cell-based, Sendai virus stimulus, luciferase, 10K MLSCN set, TLR/RLR signaling modifier project, primary screen (AID 602276;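 active = inhibition at or above 50% at 10 µM; inactive = inhibition below 50%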;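 note: firefly luciferase from ISG56 promoter only with Renilla not read in this screen; 0% = Sendai virus plus DMSO and 100% = medium plus DMSO without virus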). The note with it: HEK293 RL24 IRF3 luciferase reporter, at 10 µM, stronger effect = higher value.
Test [8] is described as follows: TLR3 IRF3 reporter activation blockers – cell-based, poly I:C stimulus, luciferase, 10K MLSCN set, primary screen (AID 602277;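 active = inhibition of the reporter signal at or above 50%; inactive = inhibition below 50%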). The conditions noted are these: HEK293-TLR3 RL24 IRF3 luciferase reporter, at 10 µM, stronger effect = higher value.

Voltage-gated potassium channel subunit beta-2 (Rattus norvegicus), sequence (P62483 whole entry, looked up): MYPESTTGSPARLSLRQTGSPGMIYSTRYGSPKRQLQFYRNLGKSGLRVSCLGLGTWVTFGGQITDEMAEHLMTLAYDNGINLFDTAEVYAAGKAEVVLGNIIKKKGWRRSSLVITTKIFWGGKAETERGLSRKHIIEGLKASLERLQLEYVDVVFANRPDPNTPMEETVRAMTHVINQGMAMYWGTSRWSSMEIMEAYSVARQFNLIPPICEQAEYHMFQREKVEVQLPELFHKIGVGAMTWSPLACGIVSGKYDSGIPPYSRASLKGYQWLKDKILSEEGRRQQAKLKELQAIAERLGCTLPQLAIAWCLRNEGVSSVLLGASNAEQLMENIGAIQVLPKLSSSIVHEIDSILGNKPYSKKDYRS
Alpha-2C adrenergic receptor (Homo sapiens), sequence (P18825 whole entry, looked up): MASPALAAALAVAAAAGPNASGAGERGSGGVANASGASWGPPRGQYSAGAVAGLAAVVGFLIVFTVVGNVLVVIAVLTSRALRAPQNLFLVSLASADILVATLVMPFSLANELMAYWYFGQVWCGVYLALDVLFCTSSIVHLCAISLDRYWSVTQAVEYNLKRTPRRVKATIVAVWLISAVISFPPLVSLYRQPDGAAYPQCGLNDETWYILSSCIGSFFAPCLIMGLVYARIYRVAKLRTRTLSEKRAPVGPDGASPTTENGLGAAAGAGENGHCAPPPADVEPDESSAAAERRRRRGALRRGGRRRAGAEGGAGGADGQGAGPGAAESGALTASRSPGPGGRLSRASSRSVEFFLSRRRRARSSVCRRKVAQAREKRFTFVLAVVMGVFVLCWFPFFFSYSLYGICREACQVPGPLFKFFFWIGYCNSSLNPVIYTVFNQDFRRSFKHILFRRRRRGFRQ

Consider `CC(C)COC(=O)C(C#N)c1nc2ccccc2nc1N1CCN(Cc2ccccc2)CC1` (centres undefined), for which, in test [1], the cell count is 296. For the same molecule, the inhibition is 4.2% (inactive) in test [1], 17.8% (inactive) in test [3], 14.6% (inactive) in test [7] and 7.75% (inactive) in test [8]. Besides, in test [2], the inhibition of aggregation is 3.4% (inactive). Besides, the nuclei count is 91.2% in test [2] and 87% in test [3]. In addition, the fluorescence slope in test [4] is -0.425 (inactive). For the same molecule, the NADPH fluorescence slope in test [5] was 8.1e-06 (inactive). For the same molecule, in test [6], the slope is 0.00589 (inactive).
As for `CN1CCc2c(sc3c2C(=O)NC(c2cccc(OC(=O)c4cccs4)c2)N3)C1` (centres undefined), the cell count in test [1] was found to be 497. The inhibition in test [1] is -2.5% (inactive); in test [3], -21.9% (inactive); in test [7] it was -5.69% (inactive); in test [8], 10.3% (inactive). Further, the inhibition of aggregation in test [2] was -4.1% (inactive). The nuclei count was 101% in test [2] and 108% in test [3]. For the same molecule, the fluorescence slope in test [4] was -0.422 (inactive). The NADPH fluorescence slope in test [5] is -4.2e-05 (inactive). In addition, the slope in test [6] is 0.00392 (inactive).
Turning to `COCCn1c(CN(Cc2ccccc2)Cc2ccccc2)nc2c1c(=O)n(C)c(=O)n2C`, the cell count in test [1] is 633. The inhibition is -19% (inactive) in test [1], -48.5% (inactive) in test [3], 18.4% (inactive) in test [7] and 23.3% (inactive) in test [8]. The inhibition of aggregation in test [2] was -10.5% (inactive). In addition, the nuclei count worked out at 100% in test [2] and 115% in test [3]. For the same molecule, in test [4], the fluorescence slope is -0.56 (inactive). The NADPH fluorescence slope in test [5] was 6.1e-06 (inactive). Also, the slope in test [6] was 0.00386 (inactive).
In the case of `O=C(CSc1ncn[nH]1)c1ccco1`, the cell count in test [1] stood at 746. Moreover, the inhibition in test [1] is -13.5% (inactive); in test [3], 13.2% (inactive); in test [7], 18.7% (inactive); in test [8] it was 26.5% (inactive). The inhibition of aggregation in test [2] was -3.4% (inactive). Moreover, the nuclei count came to 112% in test [2] and 119% in test [3]. The fluorescence slope in test [4] is -0.453 (inactive). Also, the NADPH fluorescence slope in test [5] was -9.5e-06 (inactive). The slope in test [6] is 0.00556 (inactive).
Take `COc1ccc(CCNc2oc(-c3ccccc3OC)nc2C#N)cc1`: in test [1], the cell count came out at 216. The inhibition is -4.3% (inactive) in test [1], -19.1% (inactive) in test [3], -0.337% (inactive) in test [7] and 12.4% (inactive) in test [8]. The inhibition of aggregation in test [2] was 4% (inactive). Besides, the nuclei count in test [2] was determined as 86.1%; in test [3], 88.6%. For the same molecule, the fluorescence slope in test [4] was -0.413 (inactive). Besides, the NADPH fluorescence slope in test [5] is 2.3e-05 (inactive). For the same molecule, the slope in test [6] is 0.00318 (inactive).
For the molecule `CCn1c(C(Cc2ccccc2)NC(=O)COC)nc2ccccc21` (centres undefined), the cell count in test [1] stood at 471. In addition, the inhibition was 13.9% (inactive) in test [1], 14.1% (inactive) in test [3], 11% (inactive) in test [7] and 31.9% (inactive) in test [8]. In addition, in test [2], the inhibition of aggregation was 5.5% (inactive). The nuclei count came out at 124% in test [2] and 110% in test [3]. Also, the fluorescence slope in test [4] is -0.536 (inactive). Moreover, the NADPH fluorescence slope in test [5] was -6.3e-05 (inactive). For the same molecule, the slope in test [6] was 0.00652 (inactive).
Take `Cc1ccc(C)c(N2CCN(Cc3nnnn3C3CCCCC3)CC2)c1`: the cell count in test [1] was found to be 458. Besides, the inhibition in test [1] was -4.4% (inactive); in test [3], -49.3% (inactive); in test [7], 11.6% (inactive); in test [8] it was 34.8% (inactive). In addition, the inhibition of aggregation in test [2] was -7.6% (inactive). Moreover, the values for the nuclei count in test [2] and in test [3] were 123% and 112%, respectively. Besides, the fluorescence slope in test [4] is -0.626 (inactive). In addition, the NADPH fluorescence slope in test [5] was -2.5e-05 (inactive). Further, in test [6], the slope is 0.00597 (inactive).
Turning to `COc1ccc(CCN2C(=O)CCC2(C)C(=O)NCc2cccnc2)cc1OC` (centres undefined), the cell count in test [1] was determined as 436. Also, the inhibition in test [1] is -6% (inactive); in test [3] it was -83.9% (inactive); in test [7], 8.53% (inactive); in test [8], 7.83% (inactive). Besides, the inhibition of aggregation in test [2] was 5.2% (inactive). The figures for the nuclei count in test [2] and in test [3] were 103% and 97.9%, respectively. In addition, the fluorescence slope in test [4] was -0.602 (inactive). The NADPH fluorescence slope in test [5] is 2.6e-06 (inactive). In addition, the slope in test [6] is 0.0059 (inactive).
Consider `NC(=O)C1(N2CCCCC2)CCN(CC(=O)Nc2cc(Cl)ccc2Cl)CC1`, for which the cell count in test [1] turned out to be 357. Moreover, the inhibition was -3% (inactive) in test [1], 26.7% (inactive) in test [3], -15.6% (inactive) in test [7] and -7.63% (inactive) in test [8]. The inhibition of aggregation in test [2] is 14.8% (inactive). Also, the nuclei count is 86.2% in test [2] and 74.8% in test [3]. The fluorescence slope in test [4] is -0.583 (inactive). Besides, the NADPH fluorescence slope in test [5] is -5.7e-05 (inactive). Moreover, the slope in test [6] was 0.00416 (inactive).
Turning to `CCOc1ccccc1N(C(=O)c1ccco1)C(C(=O)NC1CCCC1)c1cccnc1` (centres undefined), the cell count in test [1] is 634. Further, the inhibition was -9.3% (inactive) in test [1], 10% (inactive) in test [3], -2.81% (inactive) in test [7] and 13.5% (inactive) in test [8]. In addition, the inhibition of aggregation in test [2] was 12.2% (inactive). In addition, the values for the nuclei count in test [2] and in test [3] were 79.6% and 116%, respectively. In test [4], the fluorescence slope is -0.563 (inactive). The NADPH fluorescence slope in test [5] was 2.3e-05 (inactive). Further, the slope in test [6] is 0.00563 (inactive).
In the case of `O=c1c2cc3ccccc3n2cnn1Cc1ccccc1F`, the cell count in test [1] worked out at 345. Further, the inhibition in test [1] is -8.5% (inactive); in test [3] it was -105% (inactive); in test [7], -21.7% (inactive); in test [8], -7.8% (inactive). Moreover, in test [2], the inhibition of aggregation was 29.9% (inactive). Also, the nuclei count came out at 89.6% in test [2] and 108% in test [3]. Moreover, the fluorescence slope in test [4] is -0.51 (inactive). The NADPH fluorescence slope in test [5] was 3.1e-05 (inactive). Also, the slope in test [6] is 0.00758 (inactive).
Consider `CCOC(=O)CCNC(=O)Nc1ccc2nc(C)n(Cc3ccccc3Cl)c(=O)c2c1`, for which the cell count in test [1] came out at 623. Further, the inhibition in test [1] is 1.4% (inactive); in test [3], -33.8% (inactive); in test [7] it was 1.46% (inactive); in test [8], -9.46% (inactive). In addition, in test [2], the inhibition of aggregation was -9.2% (inactive). Besides, the nuclei count in test [2] turned out to be 89.5%; in test [3], 104%. Further, the fluorescence slope in test [4] was -0.366 (inactive). For the same molecule, the NADPH fluorescence slope in test [5] was 1.6e-05 (inactive). For the same molecule, in test [6], the slope is 0.00472 (inactive).
Consider `Cn1nc(-c2ccc(N3CCCCC3)c(NC(=O)c3ccco3)c2)c2ccccc2c1=O`, for which, in test [1], the cell count is 672. Moreover, the inhibition in test [1] was -15.6% (inactive); in test [3], 32.2% (inactive); in test [7] it was 13.4% (inactive); in test [8], 75.2% (active). Further, the inhibition of aggregation in test [2] was -14.2% (inactive). Besides, the nuclei count in test [2] worked out at 62.8%; in test [3] it was 84.4%. For the same molecule, the fluorescence slope in test [4] is -0.5 (inactive). Also, in test [5], the NADPH fluorescence slope was -5.2e-06 (inactive). Moreover, the slope in test [6] was 0.00571 (inactive).
As to `CCOc1cc(C2NC(=O)N(C)C(C)=C2C(=O)OC)cc(Br)c1O` (centres undefined), the cell count in test [1] worked out at 620. The inhibition is -17.6% (inactive) in test [1], -13.7% (inactive) in test [3], -0.511% (inactive) in test [7] and 5.13% (inactive) in test [8]. The inhibition of aggregation in test [2] is -9.6% (inactive). Moreover, the nuclei count in test [2] turned out to be 110%; in test [3], 104%. Moreover, the fluorescence slope in test [4] is -0.611 (inactive). Moreover, in test [5], the NADPH fluorescence slope is -4.2e-05 (inactive). Also, in test [6], the slope was 0.00546 (inactive).
